KCNQ2 block = inhibitors of rat KCNQ2 potassium channel; O88943; CHO-K1 KCNQ2, FluxOR thallium flux, 20 min; active compounds read low; B-score at 10 µM; 310,000 tested, 1.1% active; AID 2156;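 active = fluorescence ratio B-score at most minus 3 library SDs, with starting brightness B-score within 2 library SDs, cut at about -5.5 in these data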
KCNQ2 pot = enhances the rat KCNQ2 potassium channel | B-score at 10 µM | CHO-K1 KCNQ2, FluxOR thallium flux fluorescence; active compounds read high | O88943 | 310,000 tested, 0.54% active | AID 2239;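 active = fluorescence ratio B-score at least 3 SD of library B-scores, with initial fluorescence B-score within 3 of them, cut at about 5.3 in these data; same plate scores as AID 2156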;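 note: B-score of peak minus minimum over baseline fluorescence ratio after K+ and Tl+ stimulus; positive B-score means potentiation of KCNQ2 with more thallium influx and brighter signal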
KCNQ2 inh conf = rat KCNQ2 channel inhibition, confirmatory screen; AID 493025; shares compounds with KCNQ2 block; KCNQ2-expressing cells, thallium flux; active compounds read low; 1,000 tested, 57% active; activity change, negative = inhibition, % at 10 µM;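 note: 0% = vehicle wells and values are ratio percent relative to vehicle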
KCNQ1 spec = KCNQ2 inhibitor that also affects human KCNQ1 channel; KCNQ1-expressing cells, FluxOR thallium flux fluorescence; active compounds read low; shares compounds with KCNQ2 block; 1,000 tested, 15% active; activity change, negative = inhibition, % at 10 µM;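 active = activity change at least 3 SD of negative controls below their mean in both duplicate wells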;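 note: CHO cells stably transfected with KCNQ1 and depolarized by potassium stimulus; peak minus minimum fluorescence over baseline after thallium addition; 0% = vehicle negative control and -100% = blank without thallium stimulus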
CHO Tl ctr = KCNQ2 inhibitor counter-screen hit in parental CHO cells. AID 493029. thallium flux counter-screen; active compounds read low. activity change, % at 10 µM. 1,000 tested, 14% active. shares compounds with KCNQ2 block;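 note: 0% = vehicle negative controls with stimulus buffer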
KCNQ2 inh confirm = blocks rat KCNQ2 current in automated patch clamp; KCNQ2-expressing cells; calls only at 10 µM; shares compounds with KCNQ2 block; 550 tested, 49% active
* = called active by the depositor; i = inactive; · = no result shown; + = active, no number. In the library only some 1.6% were active in any assay of this set; here they are far more common. Unless noted, the rule behind the calls is not given here.

SMILES	KCNQ2 block	KCNQ2 pot	KCNQ2 inh conf	KCNQ1 spec	CHO Tl ctr	others
Cc1cc(NC2CCCCC2)nc(NCc2ccccc2)n1	-8.3*	-8.3	i	i	i
CCCS(=O)(=O)c1nc(S(=O)(=O)c2ccc(C)cc2)c(N2CCN(CC)CC2)s1	i	0.11	·	·	·
O=C(CSc1ccccc1[N+](=O)[O-])NC1CCS(=O)(=O)C1 (configuration not stated)	i	0.6	·	·	·
CCn1cnc2c1c(=O)n(Cc1csc(-c3ccccc3)n1)c(=O)n2Cc1ccccc1	-9.4*	-9.4	-16%*	i	i	KCNQ2 inh confirm=i
O=C(CSc1nnc(-c2ccccn2)n1Cc1ccco1)c1ccc(Cl)cc1	i	·	·	·	·
Cc1ccc(S(=O)(=O)Nc2cccc3cccnc23)cc1	i	·	·	·	·
CC(NC(=O)c1ccccc1)C(=O)NC1=NCCS1 (configuration not stated)	i	0.56	·	·	·
CCN(CC)CCSc1nnc2c3ccccc3n(CCc3ccccc3)c2n1	i	·	·	·	·
Cn1c(NCc2cccc(Br)c2)nc2ccccc21	-9*	-9	-34%*	-28%*	-22%*	KCNQ2 inh confirm=+
CCOC(=O)N1C=CC(C)=C[C@@H]2[C@@H](N3C(=O)c4ccccc4C3=O)C(=O)N21	i	·	·	·	·
CC(C)(C)N(Cc1ccccc1)C(=O)COC(=O)c1cccc([N+](=O)[O-])c1	-7*	-7	i	i	i
COc1ccccc1C(=O)NNC(=S)NC(=O)c1sc2ccccc2c1Cl	i	16*	·	·	·
CCN(CC)S(=O)(=O)c1ccc(OC)c(NC(=O)c2ccc(-n3cncn3)c([N+](=O)[O-])c2)c1	i	1	·	·	·
O=C(Nc1ccc(F)cc1)Nc1ccccc1F	i	3.2	·	·	·
COc1ccc(CCN(C)Cc2nc(-c3cnccn3)no2)cc1OC	i	0.18	·	·	·
CCN(CC)CC(=O)Nc1sc(C)c(C)c1C(=O)c1ccc(C)cc1	-6.6*	-6.6	i	i	i
CC1CCCCC1NC(=O)CCCn1c(=S)[nH]c2ccccc2c1=O (configuration not stated)	i	1	·	·	·
CCc1ccc(/C=C/C(=O)C2C(=O)c3ccccc3C2=O)cc1	i	3.5	·	·	·
CCCCn1c(SCC(=O)NNC(=O)c2ccco2)nnc1-c1ccco1	i	0.14	·	·	·
Cc1nc(CSc2ccccc2)cc(=O)[nH]1	i	·	·	·	·
O=C(CCN1CCOCC1)c1ccc(Br)cc1	-7.4*	-7.4	-47%*	-50%*	-36%*	KCNQ2 inh confirm=i
O=[N+]([O-])c1ccc(C2CCCC/C2=N\OCc2cccc(F)c2)c([N+](=O)[O-])c1 (configuration not stated)	-8.3*	-8.3	i	i	i
CC(C)CCN1CCN(Cc2cccc(C(F)(F)F)c2)CC1CCO (configuration not stated)	i	·	·	·	·
O=C(/C(C=Nc1ccc(Br)cc1)=C(/O)c1ccco1)C(F)(F)F	i	·	·	·	·
O=C(N/N=C/c1ccccc1)c1sccc1OCc1ccc(F)cc1	-6.8*	-6.8	i	i	i
SMILES	KCNQ2 block	KCNQ2 pot	KCNQ2 inh conf	KCNQ1 spec	CHO Tl ctr	others
O=C(CCN1CCCC1Cc1ccccc1)c1ccc2c(c1)OCCO2 (configuration not stated)	-7.9*	-7.9	-35%*	-30%*	-24%*	KCNQ2 inh confirm=+
Cc1ccc(NC(=S)N(C)C(c2ccccc2)c2ccccc2)cc1C	-8.4*	-8.4	-25%*	i	i	KCNQ2 inh confirm=i
O=C(O)c1ccccc1NC(=O)C(c1ccccc1)c1ccccc1	i	1.4	·	·	·
CSCCC(NC(=O)c1ccc(Cl)cc1)C(=O)O (configuration not stated)	i	0.16	·	·	·
CCOC(=O)c1c(C)nc2c(c1-c1ccccc1)C(=O)c1ccccc1-2	-12*	-12	-30%*	i	i	KCNQ2 inh confirm=+
N#C/C(=N\Nc1ccc(F)cc1)C(=O)C1CC1	i	2	·	·	·
Cc1ccc(OCC(=O)N2CCc3ccccc3C2)c(C)c1	-7.8*	-7.8	-30%*	i	i	KCNQ2 inh confirm=+
CCOc1c(C)cnc2c1c(=O)n(Cc1ccccc1Cl)c(=O)n2C	i	·	·	·	·
CCOc1c(Cl)cc(C(=O)Nc2cccc(C(=O)O)c2)cc1Cl	i	0.97	·	·	·
CCc1ccc(NC(=O)C(=O)NCCOc2ccccc2Cl)cc1	i	0.87	·	·	·
CCOC(=O)c1c(C)n(-c2ccc(C)cc2)c2ccc(OCC(O)CNCCCO)cc12 (configuration not stated)	-11*	-11	i	i	i
CC(NC(=O)CCl)c1ccccc1Br (configuration not stated)	i	0.55	·	·	·
O=S(=O)(Nc1nc2c(s1)CCCC2)c1ccc2ccccc2c1	i	0.15	·	·	·
Cc1ccc(C(=O)c2c(NC(=O)c3ccccc3C)sc(C)c2C)cc1	-11*	-11	-28%*	i	i	KCNQ2 inh confirm=i
Cc1cc(Cl)ccc1OC(C)C(=O)NCCCCc1ccccc1 (configuration not stated)	-7.3*	-7.3	-32%*	i	i	KCNQ2 inh confirm=+
N#Cc1c(NC(=O)C2CC(Cl)=CCC2C(=O)O)sc2c1CCCC2 (configuration not stated)	i	0.33	·	·	·
CN(C(=O)c1nn(C)c2c1CSc1ccccc1-2)c1ccccc1Cl	-6.7*	-6.7	-37%*	-40%*	-34%*	KCNQ2 inh confirm=i
O=C(CCCC(=O)OCC(Cl)=C(Cl)Cl)Nc1cccc2ccccc12	i	·	·	·	·
COc1cc(C(=O)Nc2nc(C)cc(C)n2)cc(OC)c1OC	i	·	·	·	·
NS(=O)(=O)c1ccc(CNC(=O)c2sccc2-c2ccccc2)cc1	i	1.7	·	·	·
NC(=O)c1ncn([C@@H]2O[C@H](CO)[C@@H](O)[C@H]2O)c1O	i	·	·	·	·
O=c1cc(-c2ccccc2)[nH]n2cnnc12	i	1.3	·	·	·
Clc1cccc(Cl)c1CSc1cc2c(nn1)-c1ccccc1CC2	-8.5*	-8.5	i	i	i
CCC(C(=O)N1CCN(c2ccccc2OC)CC1)c1ccccc1 (configuration not stated)	i	·	·	·	·
Cc1ccc(Cl)cc1NC(=S)NN	i	·	·	·	·
COC(=O)c1ccc(NC(=O)C2CC3CCC2C3)cc1 (configuration not stated)	i	1.2	·	·	·
O=C([C@@H]1Cc2ccccc2CN1)N1CCN(Cc2ccccc2)CC1	i	0.12	·	·	·
O=C(NCC(=O)N1CCCC(C(F)(F)F)C1)c1ccc2ccccc2c1 (configuration not stated)	-6.9*	-6.9	i	i	i
